From article PMC7819943, “Rice protein-binding microarrays: a tool to detect cis-acting elements near promoter regions in rice”
The full ranking holds about 68,000 sequences; the median of “fluorescence intensity (a.u.)” is about 9,100, and the highest 2% start at about 16,000. The full list was thinned out, with the highest values kept by preference.

Biological target: OsWRKY34 (Oryza sativa, UniProt Q0JBA9 1-250)
Test: protein-binding microarray (RPBM); PBS, 2% BSA, 51.3 ng/ul salmon testes DNA, 50 uM zinc acetate, 200 nM TF, 25 C, 1 h; high values mean tight binding
Conditions: protein: recombinant; tags: N-terminal polyhistidine and DsRed monomer fusion (pET32a); label: CyDye5-dUTP incorporated in the synthesized complementary strand; 3' TTTTT single-stranded linker to array surface; dsDNA, one strand shown
Summary of the method: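 Transcription factors, each fused N-terminally to a polyhistidine tag and DsRed, were expressed in E. coli BL21-CodonPlus and purified on Ni–NTA. A custom Agilent array was made double-stranded by primer extension with Cy5-dUTP and blocked with 2% BSA. It was incubated with 200 nM protein in PBS, 2% BSA, salmon testes DNA and 50 µM zinc acetate at 25 °C for 1 h, then washed. The binding signal is per-feature fluorescence intensity (arbitrary units) read on an Axon 4000B scanner.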

Sequence of OsWRKY34 (Q0JBA9 entry or part of it): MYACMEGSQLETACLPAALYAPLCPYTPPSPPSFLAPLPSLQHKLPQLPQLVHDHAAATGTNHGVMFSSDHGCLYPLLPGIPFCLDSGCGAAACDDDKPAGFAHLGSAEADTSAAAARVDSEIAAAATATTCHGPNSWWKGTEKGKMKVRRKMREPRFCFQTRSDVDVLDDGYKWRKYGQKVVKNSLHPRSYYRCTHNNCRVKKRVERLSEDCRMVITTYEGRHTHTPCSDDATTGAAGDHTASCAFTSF

Q: How did the binding signal turn out when “TGGTTCTTGCTCTTGTTCTTGCTGCTGCTGCTTTTGCTCTCGGAGTCACCTAGTGCAG” was run?
A: The binding signal was 9380 fluorescence intensity (a.u.).

Q: Which binding signal does the source give for “TGTGCTGTGTGGTGTACTGGTGTGTGGGCTTAATAATTGTCGGAGTCACCTAGTGCAG” here?
A: Its binding signal is 14200 fluorescence intensity (a.u.).

Q: For “TTTGTTTTTTAATAGATGACGCTGTTGACTTTTTCTCACGCGGAGTCACCTAGTGCAG”, which binding signal is on record?
A: Its binding signal is 14200 fluorescence intensity (a.u.).

Q: For “CTGCCGGCTGCTCAATTTATTCCCTTGCTGTTTCATTTCGCGGAGTCACCTAGTGCAG”, which binding signal is on record?
A: The binding signal was 45500 fluorescence intensity (a.u.).

Q: With “GCAATCCGTGTAATTAATTATTTTTTCGTTTATACTCTCTCGGAGTCACCTAGTGCAG” as the sequence, how does the binding signal read?
A: Its binding signal is 10200 fluorescence intensity (a.u.).

Q: With “AATGGATATCAGGATATGAAGCTCAAAGTTATCGGTTATTCGGAGTCACCTAGTGCAG” as the sequence, how does the binding signal read?
A: Its binding signal is 8240 fluorescence intensity (a.u.).

Q: For “TATAGATTTTCGTCTCCAACGCTTGACCGTCCGTTTTATTCGGAGTCACCTAGTGCAG”, which binding signal is on record?
A: The binding signal was 12800 fluorescence intensity (a.u.).

Q: “CTACTTATCATCCATTTAAACATGCTACTAGTCATTCTTCCGGAGTCACCTAGTGCAG” was tested. Which binding signal did it give?
A: Its binding signal is 10200 fluorescence intensity (a.u.).

Q: For “CTCGGCCAAAAAGAGATATCCCTTTCGCGCTCATCTTATCCGGAGTCACCTAGTGCAG”, which binding signal is on record?
A: Its binding signal is 9980 fluorescence intensity (a.u.).

Q: How did the binding signal turn out when “ATTCTCAAGTTTGAATTGGGTGTATTGGGTTGGGCTAAATCGGAGTCACCTAGTGCAG” was run?
A: Its binding signal is 16700 fluorescence intensity (a.u.).

Q: How did the binding signal turn out when “TTTCTTGTTTTCTTCTCATTCTTCTTTTTTTTCTTTCTTCCGGAGTCACCTAGTGCAG” was run?
A: The binding signal was 14700 fluorescence intensity (a.u.).

Q: Which binding signal does the source give for “AGTACACACCATTTGACATCCTGATTATGTATAGTAATTTCGGAGTCACCTAGTGCAG” here?
A: Its binding signal is 8350 fluorescence intensity (a.u.).

Q: With “ACGCACCAAAACACACGATCCTCTCGGATAAATCACAGCCCGGAGTCACCTAGTGCAG” as the sequence, how does the binding signal read?
A: Its binding signal is 27500 fluorescence intensity (a.u.).

Q: “GACCTTTTTTTCTTTTCTTCTTTGTTCTTTGTTGTTCTCTCGGAGTCACCTAGTGCAG” was tested. Which binding signal did it give?
A: The binding signal was 10700 fluorescence intensity (a.u.).

Q: “CTCCTCAGCTAGTTGCTTGTCCCACACCACATCTTTCTTTCGGAGTCACCTAGTGCAG” was tested. Which binding signal did it give?
A: The binding signal was 12900 fluorescence intensity (a.u.).

Q: How did the binding signal turn out when “AATCTCCATCTTCTTGCTCGTACAACGTAAATACTCGTCTCGGAGTCACCTAGTGCAG” was run?
A: The binding signal was 8830 fluorescence intensity (a.u.).

Q: Which binding signal does the source give for “TTTTTGTGTGTGTGCTGTGTTCTTGGGTTTCTTGGCAATGCGGAGTCACCTAGTGCAG” here?
A: The binding signal was 8650 fluorescence intensity (a.u.).

Q: How did the binding signal turn out when “CATTTGACTTTTTTCTAGTCAAAGTTATTTATATTTAATTCGGAGTCACCTAGTGCAG” was run?
A: Its binding signal is 14100 fluorescence intensity (a.u.).

Q: How did the binding signal turn out when “ATTTTTTATGGGTGTTTGGTTAGTGGGTGGGAGTGGGATACGGAGTCACCTAGTGCAG” was run?
A: Its binding signal is 12000 fluorescence intensity (a.u.).

Q: “TGACAGCGGTAGATGTGGGTGGTGGTGGGAGGGGAGGATGCGGAGTCACCTAGTGCAG” was tested. Which binding signal did it give?
A: The binding signal was 16200 fluorescence intensity (a.u.).

Q: How did the binding signal turn out when “ATTCTGTATTTATTGTTTGCTGCATTCAGTTTGATTGGTTCGGAGTCACCTAGTGCAG” was run?
A: Its binding signal is 13900 fluorescence intensity (a.u.).

Q: For “CTTTTTATCTCAAATTTGAAAACTTTCAACTTGGATTTGACGGAGTCACCTAGTGCAG”, which binding signal is on record?
A: The binding signal was 8520 fluorescence intensity (a.u.).

Q: For “GCGGGACTTGCAGATCCGAGCGGGCGGGGCGGGGCGGGTTCGGAGTCACCTAGTGCAG”, which binding signal is on record?
A: Its binding signal is 22000 fluorescence intensity (a.u.).

Q: For “ACTCACACTAGCTTGAAACTATCTGCGTACTCAAATTCAACGGAGTCACCTAGTGCAG”, which binding signal is on record?
A: Its binding signal is 8080 fluorescence intensity (a.u.).

Q: How did the binding signal turn out when “GGTTGGGTGGAGGGTATTACAGTCTTTTTGCTTTTGTATTCGGAGTCACCTAGTGCAG” was run?
A: Its binding signal is 36600 fluorescence intensity (a.u.).

Q: “ATGTTTGACACCGTTGACTTTTTAGTACGTGTTTGACCATCGGAGTCACCTAGTGCAG” was tested. Which binding signal did it give?
A: The binding signal was 28200 fluorescence intensity (a.u.).

Q: With “GTCATTTTGTCTTTTTCTCTAAGTCAAACTTCTTTAATTTCGGAGTCACCTAGTGCAG” as the sequence, how does the binding signal read?
A: Its binding signal is 10900 fluorescence intensity (a.u.).

Q: With “TTAAACTGTATACCGTCGCTCGCGTCGCGCGCCGTTGACGCGGAGTCACCTAGTGCAG” as the sequence, how does the binding signal read?
A: Its binding signal is 9730 fluorescence intensity (a.u.).

Q: Which binding signal does the source give for “CTTCTTCTTGTCCTGCGCAACCGATGGGCGGGTTCTTGATCGGAGTCACCTAGTGCAG” here?
A: Its binding signal is 18800 fluorescence intensity (a.u.).

Q: How did the binding signal turn out when “TCTTTGCAGGTCACTTCCGGGTGCTTCACATTCCGGTTAACGGAGTCACCTAGTGCAG” was run?
A: Its binding signal is 8890 fluorescence intensity (a.u.).

Q: With “GGCGAGCGCGTCGTGGAGGGCGGGGAGGGAGTCGGGCTGGCGGAGTCACCTAGTGCAG” as the sequence, how does the binding signal read?
A: Its binding signal is 14400 fluorescence intensity (a.u.).

Q: “ATCCAGTGAGCTCGAGGCTTCCCATCTATCCGCCGTTGGTCGGAGTCACCTAGTGCAG” was tested. Which binding signal did it give?
A: Its binding signal is 8260 fluorescence intensity (a.u.).

Q: Which binding signal does the source give for “TTTCCGCCGCGGCGAGGAGGAGGAGGAGGAGGAGGGGCGACGGAGTCACCTAGTGCAG” here?
A: The binding signal was 9980 fluorescence intensity (a.u.).

Q: With “GTACGTACAACATTGTGTATCTGTTTTGTAAGTTATTAACCGGAGTCACCTAGTGCAG” as the sequence, how does the binding signal read?
A: Its binding signal is 9710 fluorescence intensity (a.u.).

Q: “CACAGATCCACTCCATTGCTTCACTACTGCTTTGCTTTTGCGGAGTCACCTAGTGCAG” was tested. Which binding signal did it give?
A: Its binding signal is 11000 fluorescence intensity (a.u.).

Q: For “CGGCGTCTCTACCTCTACGAATCAGGTCAGGCTTCGATCCCGGAGTCACCTAGTGCAG”, which binding signal is on record?
A: The binding signal was 8380 fluorescence intensity (a.u.).

Q: For “AATTTTCCGTTTCTCCTTTTCTTGCTTTGTTTTTTCCTTGCGGAGTCACCTAGTGCAG”, which binding signal is on record?
A: The binding signal was 15200 fluorescence intensity (a.u.).

Q: How did the binding signal turn out when “CAATTTCGAGCTTCGTATCAGCATATGCTATTCCCTATTGCGGAGTCACCTAGTGCAG” was run?
A: The binding signal was 10500 fluorescence intensity (a.u.).

Q: For “TCTCTTTTCACCCACCGCACCCATCCAACTTCTCTTCTCTCGGAGTCACCTAGTGCAG”, which binding signal is on record?
A: The binding signal was 17900 fluorescence intensity (a.u.).

Q: Which binding signal does the source give for “GGGTTGGTGGGCCTGATGGGCTTGGTTTTAGGGTTTCGTGCGGAGTCACCTAGTGCAG” here?
A: Its binding signal is 9510 fluorescence intensity (a.u.).

Q: “GCCATGGGGTTGACTCTCTGGGTGTTCTTGGTTTCTTGGCCGGAGTCACCTAGTGCAG” was tested. Which binding signal did it give?
A: The binding signal was 10500 fluorescence intensity (a.u.).

Q: With “AAATGTTTGACGCCGTTGACTTTTTTAAACATGTTTGACCCGGAGTCACCTAGTGCAG” as the sequence, how does the binding signal read?
A: The binding signal was 33600 fluorescence intensity (a.u.).
